# Measured values reported in PubChem BioAssay (NCI).
# Several values for one entry are separate records, joined by “and”; a condition that tells them apart may be missing. Equal values may be shown once. This is part of a sample that, as a whole, favours compounds with a hit. Of some 83,000 tested, about 20% had one in any assay.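 Single-dose data. Exposure time 48 hours. Values below 10 considered active.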 Activity calls are given as the source filed them.
# How the values were obtained:
# Assay in all cases: NCI-60 one-dose screen, 48 h (100 = growth as untreated, 0 = no growth, -100 = all killed)
# Conditions in all cases: 10 µM unless noted
# [1] = tested on: NCI-H226 lung
# [2] = tested on: NCI-H322M lung
# [3] = tested on: NCI-H460 lung
# [4] = tested on: HOP-92 NSCLC
# [5] = tested on: NCI-H522 lung
# [6] = tested on: 786-0 renal
# [7] = tested on: COLO 205 colon
# [8] = tested on: DU-145 prostate
# [9] = tested on: MALME-3M melanoma
# [10] = tested on: MDA-MB-231 breast
# [11] = tested on: RXF 393 renal
# [12] = tested on: SF-268 CNS
# [13] = tested on: SF-295 CNS
# [14] = tested on: SF-539 CNS
# [15] = tested on: UACC-257 melanoma
# [16] = tested on: M14 melanoma
# [17] = tested on: NCI-H23 lung
# [18] = tested on: HOP-62 NSCLC
# [19] = tested on: A549/ATCC NSCLC
# [20] = tested on: K-562 leukemia
SMILES,growth [1],growth [2],growth [3],growth [4],growth [5],growth [6],growth [7],growth [8],growth [9],growth [10],growth [11],growth [12],growth [13],growth [14],growth [15],growth [16],growth [17],growth [18],growth [19],growth [20]
O=C(O)c1cc(C(=O)O)cc([N+](=O)[O-])c1,102% (inactive),105% (inactive),110% (inactive),111% (inactive),94.3% (inactive),101% (inactive),110% (inactive),116% (inactive),95.2% (inactive),105% (inactive),123% (inactive),111% (inactive),93.4% (inactive),100% (inactive),103% (inactive),99.8% (inactive),,,,
O=C(/C=C/c1ccccn1)c1ccccc1O,93.2% (inactive) and 97.3% (inactive),,65.2% (inactive) and 101% (inactive),75.5% (inactive) and 34.2% (inactive),67.8% (inactive) and 28.4% (inactive),90.6% (inactive) and 91.4% (inactive),63.6% (inactive) and 65.4% (inactive),76.4% (inactive) and 71% (inactive),70.1% (inactive) and 107% (inactive),70.4% (inactive) and 95.9% (inactive),31.8% (inactive) and 56.4% (inactive),72.4% (inactive) and 61.6% (inactive),68.9% (inactive) and 91.6% (inactive),42.1% (inactive) and 80.9% (inactive),49.9% (inactive) and 84.9% (inactive),72.5% (inactive) and 82.3% (inactive),73.9% (inactive) and 81.3% (inactive),79.5% (inactive) and 72.2% (inactive),55.3% (inactive) and 79.7% (inactive),
CC1(C)C2CCC1(CS(=O)(=O)O)C(=O)C2 (stereo not given),,,,,,,,,,,,,,,,,,101% (inactive),,
C1CCCCNCCC1,99.2% (inactive),111% (inactive),118% (inactive),88.3% (inactive),115% (inactive),109% (inactive),121% (inactive),118% (inactive),106% (inactive),101% (inactive),103% (inactive),109% (inactive),104% (inactive),113% (inactive),100% (inactive),105% (inactive),,116% (inactive),105% (inactive),104% (inactive)
CC1=C(/C=C/C(C)=C/C=C/C(C)=C/C(=O)Nc2ccc(O)cc2)C(C)(C)CCC1,74.3% (inactive),101% (inactive),27.7% (inactive),,-47.6% (active),52.8% (inactive),38.6% (inactive),68.4% (inactive),76.1% (inactive),54.5% (inactive),60.8% (inactive),60.8% (inactive),4.64% (active),-32.7% (active),76.7% (inactive),53.5% (inactive),,88.6% (inactive),55.9% (inactive),
COc1cc(C(=O)N/N=C/c2ccc(N(C)C)cc2)cc(OC)c1OC,71.9% (inactive),,3.54% (active),46.8% (inactive),,42.2% (inactive),-25.7% (active),0.807% (active),,30.2% (inactive),26.4% (inactive),57.6% (inactive),19.1% (inactive),14.1% (inactive),43.2% (inactive),6.72% (active),19.4% (inactive),,18.4% (inactive),14% (inactive)
O=C=NC(c1ccccc1)(c1ccccc1)c1ccccc1,111% (inactive),,111% (inactive),110% (inactive),90.2% (inactive),95% (inactive),101% (inactive),106% (inactive),95.2% (inactive),97.5% (inactive),129% (inactive),104% (inactive),98% (inactive),110% (inactive),107% (inactive),101% (inactive),,143% (inactive),107% (inactive),
Cc1cc(=O)[nH]c(O)c1C#N,103% (inactive) and 101% (inactive),,105% (inactive) and 104% (inactive),106% (inactive) and 52% (inactive),101% (inactive) and 96.9% (inactive),97.7% (inactive) and 98.5% (inactive),111% (inactive) and 104% (inactive),112% (inactive) and 106% (inactive),98% (inactive) and 103% (inactive),107% (inactive) and 109% (inactive),106% (inactive),109% (inactive) and 101% (inactive),99.6% (inactive) and 98.5% (inactive),97.8% (inactive) and 105% (inactive),99.4% (inactive) and 103% (inactive),99.4% (inactive) and 101% (inactive),103% (inactive) and 97.6% (inactive),96.6% (inactive) and 101% (inactive),,106% (inactive) and 112% (inactive)
O=C(Cc1cccc2ccccc12)N/N=C/c1ccc2c(c1)CCC2,97.3% (inactive),,81.5% (inactive),,,88% (inactive),82% (inactive),96.6% (inactive),63.6% (inactive),75% (inactive),86% (inactive),82.3% (inactive),,83% (inactive),87.3% (inactive),77.9% (inactive),88.5% (inactive),,65.8% (inactive),17.3% (inactive)
O=C1C2=C(C(=O)c3ccccc31)C(O)(S(=O)(=O)O)C(O)(S(=O)(=O)O)C1N=CC=CC21 (stereo not given),57% (inactive) and 68.1% (inactive),,12.2% (inactive) and 4.17% (active),-2.69% (active),24.8% (inactive) and -11.8% (active),32.7% (inactive) and 20.3% (inactive),50.3% (inactive),64.2% (inactive) and 48% (inactive),73% (inactive) and 62.1% (inactive),58.3% (inactive) and 47.6% (inactive),76.7% (inactive) and 58.1% (inactive),52.2% (inactive) and 36.5% (inactive),6.52% (active) and 15.4% (inactive),25.4% (inactive) and 20.8% (inactive),71.4% (inactive) and 35.3% (inactive),42.9% (inactive),31.8% (inactive) and 20.8% (inactive),42.1% (inactive) and 41.9% (inactive),,13.5% (inactive) and 40% (inactive)
O=C(CCl)c1ccc2c(c1)Nc1ccccc1S2,89.4% (inactive) and 91.2% (inactive),,110% (inactive) and 105% (inactive),101% (inactive),66.1% (inactive) and -35.2% (active),63.6% (inactive) and 79.1% (inactive),110% (inactive) and 86.7% (inactive),104% (inactive),91.5% (inactive),97.7% (inactive) and 89.5% (inactive),103% (inactive),104% (inactive) and 98.5% (inactive),94.8% (inactive) and 96.3% (inactive),91.7% (inactive) and 84.5% (inactive),102% (inactive) and 96.8% (inactive),91.6% (inactive) and 91.5% (inactive),90.7% (inactive) and 94.2% (inactive),,,29.5% (inactive) and 30.3% (inactive)
CC12CCC(CC1)C(C)(C)O2,104% (inactive),101% (inactive),118% (inactive),,95% (inactive),94.5% (inactive),110% (inactive),110% (inactive),101% (inactive),100% (inactive),117% (inactive),119% (inactive),91% (inactive),103% (inactive),108% (inactive),99.7% (inactive),,,102% (inactive),
c1ccc(N(c2ccccc2)c2ccccc2)cc1,104% (inactive),97.6% (inactive),111% (inactive),,,97.9% (inactive),113% (inactive),113% (inactive),93.8% (inactive),120% (inactive),122% (inactive),106% (inactive),92% (inactive),104% (inactive),104% (inactive),100% (inactive),,,99% (inactive),
Nc1ccn(C2OC(CO)C(O)C2O)c(=O)n1 (stereo not given),,,,,,,,24% (inactive) and 12.2% (inactive) and 114% (inactive),,110% (inactive) [middle of 4 runs],90.6% (inactive) and 33.4% (inactive) and 134% (inactive),35.8% (inactive) and 41.2% (inactive) and 104% (inactive),,,,,,,,
NC(=O)c1ccccc1OCC(O)CO (stereo not given),95.8% (inactive),,103% (inactive),117% (inactive),,103% (inactive),114% (inactive),114% (inactive),115% (inactive),103% (inactive),98.9% (inactive),105% (inactive),83.1% (inactive),90.2% (inactive),97.9% (inactive),112% (inactive),110% (inactive),101% (inactive),98.1% (inactive),107% (inactive)
